For 5 molecules, composite z-score and z-score results are on record in PubChem BioAssay.

The test system of test [1] is PRMT1 (protein arginine N-methyltransferase 1). Kind of test: small molecules binding arginine methyltransferase PRMT1 – biochemical, small-molecule microarray, 635 nm fluorescence, primary screen (AID 1088).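 Also: binding of Prmt1 protein to compounds spotted on small-molecule microarray slides.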 The following applies: higher = more signal.
Test [2] can be described thus: growth effects on S. cerevisiae YJM789 – YJM789 clinical isolate, OD600, 24 h, basal, primary screen (AID 1089).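 Also: growth of clinical yeast isolate S. cerevisiae YJM 789 seeded 1000 cells per well; test concentration not given here.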 The following applies: higher = more signal, called active from +8 up or from −8 down.
The nature of test [3]: S. pombe growth modifiers, basal conditions – strain 972, OD600, 24 h, no modulator, primary screen (AID 1090).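 Also: basal condition with compound alone and no growth modifier present; test concentration not given here.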 Conditions: S. pombe 972 growth, higher = more signal, called active from +8 up or from −8 down.
Test [4] in a line: budding yeast growth modifiers under rapamycin – strain BY4716, OD600, 96 h, primary screen (AID 1091). Also: test concentration not given here. Conditions: S. cerevisiae BY4716 + rapamycin, higher = more signal, called active from +8 up or from −8 down.
Test [5] has as its target Torsin-1A-interacting protein 2 (Homo sapiens) (UniProt Q8NFQ8). The test is described as follows: small molecules binding lysate-expressed LULL1 – cell lysate, human LULL1 lysate, 635/667 nm fluorescence, primary screen (AID 1092).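 Also: probe is lysate of COS7 cells overexpressing human LULL1; score merges per-feature 667 nm fluorescence with signal-to-noise.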 The following applies: small-molecule microarray, hLULL1 lysate binding, 635 nm fluorescence; higher = more signal.
The nature of test [6]: optical density change of DRC41 E. coli – strain DRC41, OD650, 24 h, E. coli filamentation project, primary screen (AID 1093).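 Also: MC1000 strain lacking acrAB efflux and sulA so SOS filamentation is blocked; test concentration not given here.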 The following applies: E. coli DRC41 growth, higher = more signal, called active from +8 up or from −8 down.
The nature of test [7]: probe aLefty2 binding to arrayed compounds – biochemical, biotinylated probe, 635/667 nm fluorescence, primary screen (AID 1094).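 Also: score merges spot fluorescence near 667 nm with spot signal-to-noise ratio.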 The following applies: small-molecule microarray, higher = more signal.
Test [8] has as its system Noggin (protein binding on small-molecule microarray). Kind of test: small molecules binding Noggin protein – biochemical, 635/667 nm fluorescence, primary screen (AID 1095).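 Also: score merges 667 nm feature fluorescence with signal to noise over triplicate slides.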 Conditions: 635 nm fluorescence, higher = more signal.
The target of test [9] is Neurogenic locus notch homolog protein 3 (Homo sapiens) (UniProt Q9UM47). The test is described as follows: small molecules binding NOTCH3 protein – biochemical, 635/667 nm fluorescence, primary screen (AID 1096). Conditions: small-molecule microarray, 635 nm fluorescence, higher = more signal.
A short description of test [10]: probe aEGFR binding to arrayed compounds – biochemical, biotinylated probe, 635/667 nm fluorescence, primary screen (AID 1097).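 Also: probe is a biotinylated anti-EGFR antibody binding compounds printed on slides; score combines fluorescence near 667 nm and signal to noise of each spot.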 Conditions: small-molecule microarray, higher = more signal.
Test [11] has as its system Plasmodium falciparum Sir2 (PF13_0152, Sir2A). The test is described as follows: Plasmodium falciparum Sir2A binding compounds – biochemical, small-molecule microarray, 635 nm fluorescence, primary screen (AID 1098).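 Also: score merges spot fluorescence intensity with its signal-to-noise ratio.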 The following applies: fluorescence 635 nm, higher = more signal.
The nature of test [12]: probe aDKK1 binding to arrayed compounds – biochemical, biotinylated probe, 635/667 nm fluorescence, primary screen (AID 1099).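 Also: score merges 667nm spot fluorescence with signal to noise across triplicate slides; reference of the scale not given here.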 The following applies: small-molecule microarray, higher = more signal.
The nature of test [13]: probe aCHRDL2 binding to arrayed compounds – biochemical, biotinylated probe, 635/667 nm fluorescence, primary screen (AID 1100). Conditions: small-molecule microarray, higher = more signal.
Test [14] can be described thus: change in splice reporter luminescence, either direction, cell-based, HEK293, spliceosome inhibition project, primary screen (AID 1101).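 Also: HEK293 cells carrying a splicing-competent luciferase reporter gene; test concentration not given here.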 The following applies: HEK293 splicing luciferase reporter, 24 h, higher = more signal, called active from +8 up or from −8 down.
Test [15] concerns the target Fibroblast growth factor 10 (Homo sapiens) (UniProt O15520). Kind of test: compounds binding fibroblast growth factor 10 – biochemical, small-molecule microarray, 635 nm fluorescence, primary screen (AID 1102). The following applies: FGF10 binding, fluorescence 635 nm, higher = more signal.
In test [16] the test system is glycogen synthase kinase-3 (GSK3A per assay name; protocol says GSK3B). The test is described as follows: compounds binding glycogen synthase kinase-3 – biochemical, small-molecule microarray, 635 nm fluorescence, GSK3A, primary screen (AID 1103). Also: the record names both GSK3A and GSK3B. The following applies: fluorescence 635 nm, higher = more signal.
The target of test [17] is Epidermal growth factor receptor (Homo sapiens) (UniProt P00533). The test is described as follows: compounds binding epidermal growth factor receptor – biochemical, small-molecule microarray, 635 nm fluorescence, primary screen (AID 1104).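 Also: score merges 667 nm emission intensity with spot signal to noise over triplicate slides.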 The following applies: EGFR binding, higher = more signal.
The target in test [18] is Follistatin-related protein 3 (Homo sapiens) (UniProt O95633). Kind of test: compounds binding follistatin-related protein 3 – biochemical, small-molecule microarray, 635 nm fluorescence, primary screen (AID 1105).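 Also: score merges emission near 667 nm and signal to noise per printed spot across three slides.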 Conditions: FSTL3 binding, higher = more signal.
Test [19] concerns the target Dickkopf-related protein 1 (Homo sapiens) (UniProt O94907). Kind of test: small molecules binding DKK1 protein – biochemical, small-molecule microarray, 635 nm fluorescence scan, primary screen (AID 1106).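 Also: score merges emission near 667 nm with signal to noise over three replicate slides.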 The following applies: higher = more signal.
Test [20] deals with Inhibin beta A chain (activin A). Kind of test: small molecules binding activin A – biochemical, small-molecule microarray, 635 nm fluorescence scan, primary screen (AID 1107).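 Also: mouse activin A protein probed at 4.33 µg/mL on printed slides; score merges bound-protein fluorescence near 667 nm with spot signal-to-noise.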 The following applies: INHBA, higher = more signal.

Structures are written as SMILES. The source made the active and inactive calls.

Epidermal growth factor receptor (Homo sapiens), sequence (P00533 whole entry, looked up): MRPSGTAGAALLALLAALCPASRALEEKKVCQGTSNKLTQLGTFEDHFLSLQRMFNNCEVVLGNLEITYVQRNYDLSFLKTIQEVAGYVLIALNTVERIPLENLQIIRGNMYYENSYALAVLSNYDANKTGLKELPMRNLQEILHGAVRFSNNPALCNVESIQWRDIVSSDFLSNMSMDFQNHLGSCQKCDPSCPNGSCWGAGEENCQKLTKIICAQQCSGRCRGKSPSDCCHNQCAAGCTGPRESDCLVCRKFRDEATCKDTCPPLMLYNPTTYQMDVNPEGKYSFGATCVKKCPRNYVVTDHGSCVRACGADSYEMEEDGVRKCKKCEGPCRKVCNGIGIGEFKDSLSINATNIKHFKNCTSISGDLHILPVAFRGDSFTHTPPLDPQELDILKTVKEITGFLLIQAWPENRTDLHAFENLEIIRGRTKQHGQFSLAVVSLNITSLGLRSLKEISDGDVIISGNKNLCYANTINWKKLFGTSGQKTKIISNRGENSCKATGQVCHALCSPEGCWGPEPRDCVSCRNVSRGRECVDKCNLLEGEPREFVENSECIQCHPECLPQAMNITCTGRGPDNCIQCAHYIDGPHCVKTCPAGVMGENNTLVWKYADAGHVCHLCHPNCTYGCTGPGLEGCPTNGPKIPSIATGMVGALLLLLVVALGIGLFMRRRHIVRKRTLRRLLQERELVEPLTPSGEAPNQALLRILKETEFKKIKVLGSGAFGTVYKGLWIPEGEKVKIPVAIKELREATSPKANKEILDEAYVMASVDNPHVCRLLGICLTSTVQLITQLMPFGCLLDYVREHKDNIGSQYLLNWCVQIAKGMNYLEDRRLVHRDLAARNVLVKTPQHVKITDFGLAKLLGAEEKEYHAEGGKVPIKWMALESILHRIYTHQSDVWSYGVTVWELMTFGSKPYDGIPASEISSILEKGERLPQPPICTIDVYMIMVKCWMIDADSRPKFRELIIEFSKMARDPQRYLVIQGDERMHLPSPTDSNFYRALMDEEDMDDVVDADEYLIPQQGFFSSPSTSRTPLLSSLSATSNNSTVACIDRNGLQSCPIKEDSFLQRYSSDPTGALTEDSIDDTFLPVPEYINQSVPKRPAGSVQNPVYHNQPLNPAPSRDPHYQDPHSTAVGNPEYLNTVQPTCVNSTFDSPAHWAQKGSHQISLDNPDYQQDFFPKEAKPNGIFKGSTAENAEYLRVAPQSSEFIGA
Dickkopf-related protein 1 (Homo sapiens), sequence (O94907 whole entry, looked up): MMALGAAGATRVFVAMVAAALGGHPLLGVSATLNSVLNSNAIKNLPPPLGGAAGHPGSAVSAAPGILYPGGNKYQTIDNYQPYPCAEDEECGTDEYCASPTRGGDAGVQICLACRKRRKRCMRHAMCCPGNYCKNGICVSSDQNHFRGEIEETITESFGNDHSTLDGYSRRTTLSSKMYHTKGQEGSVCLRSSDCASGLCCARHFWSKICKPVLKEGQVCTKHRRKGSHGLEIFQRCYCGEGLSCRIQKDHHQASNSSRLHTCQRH
Follistatin-related protein 3 (Homo sapiens), sequence (O95633 whole entry, looked up): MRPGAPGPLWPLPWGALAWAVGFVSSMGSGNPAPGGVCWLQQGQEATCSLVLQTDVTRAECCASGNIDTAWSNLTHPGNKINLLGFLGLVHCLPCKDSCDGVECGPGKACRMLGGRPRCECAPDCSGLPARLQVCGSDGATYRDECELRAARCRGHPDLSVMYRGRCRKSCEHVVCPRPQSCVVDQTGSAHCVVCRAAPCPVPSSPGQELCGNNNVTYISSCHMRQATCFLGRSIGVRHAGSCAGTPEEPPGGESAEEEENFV
Fibroblast growth factor 10 (Homo sapiens), sequence (O15520 whole entry, looked up): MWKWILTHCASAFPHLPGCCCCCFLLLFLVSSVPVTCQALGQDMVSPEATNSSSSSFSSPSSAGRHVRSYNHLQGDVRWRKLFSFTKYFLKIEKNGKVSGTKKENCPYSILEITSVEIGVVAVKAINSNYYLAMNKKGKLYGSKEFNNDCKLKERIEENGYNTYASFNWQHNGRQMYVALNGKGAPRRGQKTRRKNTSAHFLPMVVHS
Neurogenic locus notch homolog protein 3 (Homo sapiens), sequence (Q9UM47 whole entry, looked up): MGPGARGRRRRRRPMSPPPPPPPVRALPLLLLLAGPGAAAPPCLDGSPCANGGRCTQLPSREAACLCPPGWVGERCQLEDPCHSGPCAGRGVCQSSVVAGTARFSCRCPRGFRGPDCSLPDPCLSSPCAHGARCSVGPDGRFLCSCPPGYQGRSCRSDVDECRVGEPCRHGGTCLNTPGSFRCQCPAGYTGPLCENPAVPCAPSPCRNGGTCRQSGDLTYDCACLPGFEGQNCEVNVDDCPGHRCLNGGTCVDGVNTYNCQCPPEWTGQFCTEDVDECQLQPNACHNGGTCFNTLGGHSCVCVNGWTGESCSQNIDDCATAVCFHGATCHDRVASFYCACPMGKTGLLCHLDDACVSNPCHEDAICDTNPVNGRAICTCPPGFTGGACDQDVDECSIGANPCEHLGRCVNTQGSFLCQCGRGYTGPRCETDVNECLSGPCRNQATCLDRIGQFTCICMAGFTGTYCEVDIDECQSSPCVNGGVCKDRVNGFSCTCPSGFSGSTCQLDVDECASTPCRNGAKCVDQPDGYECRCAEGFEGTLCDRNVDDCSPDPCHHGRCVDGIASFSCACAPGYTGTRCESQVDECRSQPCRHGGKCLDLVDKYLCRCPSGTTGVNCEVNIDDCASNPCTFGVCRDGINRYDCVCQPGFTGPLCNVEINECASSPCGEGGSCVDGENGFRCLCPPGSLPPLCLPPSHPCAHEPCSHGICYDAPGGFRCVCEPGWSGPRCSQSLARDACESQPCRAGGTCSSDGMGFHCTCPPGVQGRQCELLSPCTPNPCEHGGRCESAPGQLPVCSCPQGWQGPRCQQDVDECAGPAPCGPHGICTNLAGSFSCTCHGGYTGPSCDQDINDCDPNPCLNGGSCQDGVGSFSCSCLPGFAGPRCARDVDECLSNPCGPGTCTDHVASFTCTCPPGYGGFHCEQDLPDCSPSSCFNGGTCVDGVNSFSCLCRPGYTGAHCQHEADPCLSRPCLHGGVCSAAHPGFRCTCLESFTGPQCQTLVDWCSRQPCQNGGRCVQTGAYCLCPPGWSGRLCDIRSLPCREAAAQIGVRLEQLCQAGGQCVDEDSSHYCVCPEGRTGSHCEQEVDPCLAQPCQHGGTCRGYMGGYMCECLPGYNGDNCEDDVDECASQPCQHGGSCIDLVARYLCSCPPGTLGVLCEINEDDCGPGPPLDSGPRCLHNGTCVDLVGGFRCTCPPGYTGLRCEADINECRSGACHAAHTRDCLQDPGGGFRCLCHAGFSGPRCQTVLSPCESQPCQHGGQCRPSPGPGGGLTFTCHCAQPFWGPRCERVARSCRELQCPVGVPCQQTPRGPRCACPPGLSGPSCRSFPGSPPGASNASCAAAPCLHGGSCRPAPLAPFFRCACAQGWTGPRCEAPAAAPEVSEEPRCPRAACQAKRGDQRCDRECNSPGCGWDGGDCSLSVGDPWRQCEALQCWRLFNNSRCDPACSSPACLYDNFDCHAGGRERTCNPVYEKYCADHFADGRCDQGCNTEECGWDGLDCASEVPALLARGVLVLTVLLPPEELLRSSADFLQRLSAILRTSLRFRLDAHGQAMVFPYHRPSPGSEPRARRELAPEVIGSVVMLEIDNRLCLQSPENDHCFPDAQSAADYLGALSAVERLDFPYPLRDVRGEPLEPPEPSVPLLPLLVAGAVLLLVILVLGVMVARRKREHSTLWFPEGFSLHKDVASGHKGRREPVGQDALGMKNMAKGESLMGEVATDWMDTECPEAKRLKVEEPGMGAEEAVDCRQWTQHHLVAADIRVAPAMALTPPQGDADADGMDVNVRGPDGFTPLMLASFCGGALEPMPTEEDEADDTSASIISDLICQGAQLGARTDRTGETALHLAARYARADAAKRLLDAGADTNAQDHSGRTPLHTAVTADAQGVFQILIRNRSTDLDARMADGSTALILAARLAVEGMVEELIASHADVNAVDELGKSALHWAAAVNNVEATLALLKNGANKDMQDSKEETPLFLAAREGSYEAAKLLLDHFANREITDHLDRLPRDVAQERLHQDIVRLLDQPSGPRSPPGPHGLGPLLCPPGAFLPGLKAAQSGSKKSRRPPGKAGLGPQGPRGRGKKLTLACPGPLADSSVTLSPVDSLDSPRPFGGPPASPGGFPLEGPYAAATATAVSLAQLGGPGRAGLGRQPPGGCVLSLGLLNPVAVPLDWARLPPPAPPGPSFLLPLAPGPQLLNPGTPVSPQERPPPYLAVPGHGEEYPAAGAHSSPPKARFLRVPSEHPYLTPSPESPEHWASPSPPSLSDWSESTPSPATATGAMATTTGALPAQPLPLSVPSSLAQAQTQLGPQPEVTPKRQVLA
Torsin-1A-interacting protein 2 (Homo sapiens), sequence (Q8NFQ8 whole entry, looked up): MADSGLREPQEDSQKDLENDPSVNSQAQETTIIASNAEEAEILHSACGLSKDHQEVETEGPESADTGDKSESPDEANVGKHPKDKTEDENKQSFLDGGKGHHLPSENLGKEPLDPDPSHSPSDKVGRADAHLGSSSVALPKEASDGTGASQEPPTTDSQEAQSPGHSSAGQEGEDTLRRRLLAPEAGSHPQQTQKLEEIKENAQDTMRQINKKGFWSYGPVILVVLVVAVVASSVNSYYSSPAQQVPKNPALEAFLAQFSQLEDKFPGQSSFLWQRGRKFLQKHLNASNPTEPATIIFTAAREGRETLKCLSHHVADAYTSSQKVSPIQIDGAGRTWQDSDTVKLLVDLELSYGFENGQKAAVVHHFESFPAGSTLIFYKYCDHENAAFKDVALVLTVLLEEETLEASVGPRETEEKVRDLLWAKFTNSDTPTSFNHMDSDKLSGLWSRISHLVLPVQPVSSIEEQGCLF

Take `CO[C@H]1COC(=O)[C@@H](OCc2ccccc2)C=C[C@H](C)[C@@H](OC)COC(=O)[C@H](OCc2ccccc2)C=C[C@@H]1C`: the composite z-score in [1] was -0.374; in [5] it was -0.233; in [7], -0.462; in test [8], 0.816; in test [9], -0.472; in test [10] it was -0.188. The composite z-score in test [11] was -0.0155; in test [12], -0.46; in test [13] it was -0.984; in test [15], 0.181; in test [16], -0.0762; in test [17], -0.207. Besides, the values for the composite z-score in test [18], in [19] and in [20] were 0.172, 0.123 and -0.381, respectively. Moreover, the z-score in test [2] is -2.92 (inactive); in test [3] it was -2.88 (inactive); in [4], -0.495 (inactive); in test [6], -0.255 (inactive); in test [14], -1.8 (inactive).
Turning to `COc1ccc(-c2ccccc2[C@@H]2N[C@H](C(=O)O)CC[C@H]2C)cc1`, the composite z-score is -0.408 in [1]; 0.47 in [5]; -0.05 in [7]; 0.412 in test [8]; 0.412 in test [9]; 0.0068 in test [10]. The composite z-score in [11] is 0.0888; in [12], -0.267; in test [13], -0.519; in [15] it was 0.262; in test [16] it was 0.387; in test [17], 0.418. The composite z-score came out at 0.336 in test [18], 0.526 in test [19] and 0.135 in test [20]. The z-score was -0.306 (inactive) in test [2]; -0.572 (inactive) in [3]; 0.492 (inactive) in test [4]; 0.189 (inactive) in test [6]; -1.21 (inactive) in test [14].
For `C=CC(=O)O[C@@H](Cc1ccccc1)[C@H]1C2C=CCCC=C2CN1Cc1cccc(Cl)c1` (stereo not given in full), the composite z-score in [1] was -2.25; in test [5] it was -0.469; in test [7], -0.192; in test [8], -0.551; in test [9], -1.53; in test [10] it was -0.189. Besides, the composite z-score in test [11] was -0.426; in [12], 0.0657; in test [13] it was 0.502; in [15], -0.281; in test [16], -1.21; in test [17], -0.506. In addition, the composite z-score is -0.87 in test [18], -0.143 in test [19] and 1.11 in [20]. For the same molecule, the z-score was -0.476 (inactive) in test [2]; -2.23 (inactive) in test [3]; -1.47 (inactive) in test [4]; 2.01 (inactive) in [6]; -0.855 (inactive) in [14].
Take `C=CC[C@@]1(C(=O)NCC(O)CO)N=C(c2ccc(OCCCO)cc2)O[C@@H]1c1ccccc1CN=[N+]=[N-]` (stereo not given in full): the composite z-score in test [1] was 1.18; in test [5], 3.84; in [7], -0.147; in test [8] it was -0.265; in test [9] it was -0.216; in test [10], -0.152. The composite z-score in test [11] was 1.52; in [12] it was -0.0775; in test [13], 1.08; in [15], 0.0349; in test [16], -1.33; in test [17], -0.83. The composite z-score is -0.884 in test [18], -1.45 in [19] and 0.242 in [20]. Besides, the z-score in [2] was -0.785 (inactive); in test [3], -1.42 (inactive); in test [4] it was -1.04 (inactive); in test [6] it was 1.52 (inactive); in test [14] it was -0.155 (inactive).
Take `[N-]=[N+]=NCc1ccccc1C[C@@]1(C(=O)N2CCOCC2)N=C(c2ccc(OCCCO)cc2)O[C@@H]1c1ccccc1N=[N+]=[N-]`: the composite z-score in test [1] was 1.56; in [5], 3.16; in [7], 0.557; in [8], 0.41; in test [9], 1.08; in test [10], 0.318. Also, the composite z-score in [11] was 1.45; in [12], 1.41; in test [13], 1.31; in test [15], 1.42; in [16] it was 0.683; in [17] it was -0.11. The composite z-score was 0.436 in test [18], -0.433 in [19] and 1.32 in test [20]. Besides, the z-score in test [2] was -0.788 (inactive); in [3], -0.39 (inactive); in [4] it was 6.02 (inactive); in test [6], 0.282 (inactive); in test [14], -0.531 (inactive).
